# Reference: PubChem BioAssay AID1210 (NMMLSC, 2008)
# The source made the active and inactive calls.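 How the source made its calls: active means blocks over 70% of labeled estradiol binding at 10 µM, or over a set limit at 100 nM; inactive means the rest.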
# Target: Estrogen receptor beta (Homo sapiens) (UniProt Q92731)
# Test: ERbeta ligand binders by competition, primary screen, cell-based, Cos7 ERbeta-GFP, flow cytometry (AID 1210);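 further: 0% = DMSO vehicle wells and 100% = complete loss of labeled estradiol signal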
# Settings: fluorescent estrogen binding, at 10 µM, stronger effect = higher value
# Estrogen receptor beta (Homo sapiens), sequence (Q92731 whole entry, looked up): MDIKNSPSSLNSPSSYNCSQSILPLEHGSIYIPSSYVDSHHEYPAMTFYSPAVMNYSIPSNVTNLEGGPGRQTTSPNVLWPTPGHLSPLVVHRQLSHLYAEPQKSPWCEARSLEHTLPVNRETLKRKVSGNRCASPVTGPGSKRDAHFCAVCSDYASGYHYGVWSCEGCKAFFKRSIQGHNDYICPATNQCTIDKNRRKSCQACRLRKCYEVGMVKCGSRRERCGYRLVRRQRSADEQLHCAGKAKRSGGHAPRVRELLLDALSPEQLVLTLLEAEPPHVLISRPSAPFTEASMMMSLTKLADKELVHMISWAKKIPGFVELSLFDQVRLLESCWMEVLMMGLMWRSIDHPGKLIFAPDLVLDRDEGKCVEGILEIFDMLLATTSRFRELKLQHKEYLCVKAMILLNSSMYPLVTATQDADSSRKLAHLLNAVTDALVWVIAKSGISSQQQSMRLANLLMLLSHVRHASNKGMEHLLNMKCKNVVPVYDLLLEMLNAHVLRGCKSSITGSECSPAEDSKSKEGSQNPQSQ
row,Compound,inhibition
1,O=C(CSc1nc(C2CCCCC2)n(-c2ccccc2)n1)NCC(F)(F)F,0% (inactive)
2,O=C(NCCN1CCOCC1)c1cnn2c(-c3ccccc3)cc(-c3ccccc3)nc12,47% (inactive)
3,CCOc1cc(N2CCOCC2)c(OCC)cc1NC(=O)c1cc(-c2ccco2)nc2ccccc12,47% (inactive)
4,Nc1ccc2nc(CN3CCOCC3)[nH]c2c1,6% (inactive)
5,CNc1nnc(-c2cc3cc(Cl)ccc3oc2=O)s1,0% (inactive)
6,COc1cc2c3c(c1)/C(=C1/SC(NC(C)=O)=NC1=O)C(=O)N3C(C)(C)C=C2C,37% (inactive)
7,CN1C(=O)CSc2ccc(NC(=O)N3CCC(N4CCCCC4)CC3)cc21,30% (inactive)
8,CCC1(C)NC(=O)N(CC(=O)Nc2sc3c(c2C(N)=O)CCC3)C1=O (configuration not stated),58% (inactive)
9,O=C(CCCn1c(=S)[nH]c2cc3c(cc2c1=O)OCO3)N1CCN(c2ccc(Cl)cc2)CC1,0% (inactive)
10,Cc1nnc(NC(=O)Cc2cccs2)s1,4% (inactive)
11,O=Cc1cn(-c2ccccc2)nc1-c1cc2c(ccc3ccccc32)oc1=O,39% (active)
12,COc1cc2cc(C(c3nnnn3C3CCCC3)N3CCc4ccccc43)c(=O)[nH]c2cc1OC (configuration not stated),37% (inactive)
13,COc1cc(C2CC(=O)c3c(ccc4ccccc34)N2)ccc1O (configuration not stated),47% (inactive)
14,O=C(COC(=O)CCC(=O)c1cccs1)NCc1ccco1,54% (inactive)
15,COc1ccc(N2Cc3cccc(C(=O)O)c3C2=O)cc1,42% (inactive)
16,COc1ccc(-c2nnc(-c3cc4c(ccc5ccccc54)oc3=O)o2)cc1,33% (inactive)
17,Cc1csc2nc(CCNS(=O)(=O)c3ccc4c(c3)OCCO4)cn12,13% (active)
18,Cc1ccc(C2=Nc3ccccc3N=C(c3ccco3)C2)c(O)c1,2% (inactive)
19,C/C(N)=C(/C#N)C(=O)CSc1nnc(COc2ccccc2Cl)o1,44% (inactive)
20,CCOc1ccc2nc(NC(=O)CCC(=O)c3cccs3)sc2c1,29% (inactive)
21,O=C1NC(c2ccc(Br)cc2)Nc2sc3c(c21)CCC3 (configuration not stated),54% (inactive)
22,CC(=O)N1c2ccc(Cl)cc2C2C=CCC2C1c1cccc2ccccc12 (configuration not stated),51% (inactive)

# Same assay, conditions: fluorescent estrogen binding, ligand binding inhibition, at 0.1 µM, stronger effect = higher value
row,Compound,inhibition [%]
1,Cn1nnnc1SCC(=O)Nc1nc(-c2ccccc2)c(-c2ccccc2)o1,32
2,Oc1ccc(-c2nc(-c3ccc(O)c(O)c3)cs2)cc1,54
3,O=C(c1cccc(F)c1)N1CCN(C(=O)c2cc3ncc(Br)cn3n2)CC1,38
4,Oc1ccc(-c2[nH]nc(-c3ccccc3)c2-c2nc3ccccc3[nH]2)cc1,21
5,COC(=O)c1ccc(CC(=O)c2c(C)cc(O)cc2O)o1,22
6,O=C(COC(=O)CN1C(=O)c2ccccc2C1=O)Nc1ncc(Cl)cc1Cl,16
7,Cn1nc([N+](=O)[O-])c2c(-c3nc4ccccc4s3)c(N)n(C3CCCCC3)c2c1=O,34
8,O=C(Nc1cccc(-c2cnc3ccccc3n2)c1)c1cccc(NC(=O)c2ccco2)c1,43
9,Cc1ccccc1-n1nc(-c2ccc(N)cc2)cc1N,21
10,COc1cc(O)c2c(=O)c3c(OC)c(O)ccc3oc2c1,25
11,O=C1/C(=C\c2ccco2)SC(=S)N1c1ccc(O)cc1,27
12,O=c1c2c([nH]c3ccccc13)C(=C1CCCC1)CC2,11
13,O=C(Nc1cccc2cccc(NC(=O)c3ccco3)c12)c1ccco1,22
14,Cc1nc2ccccc2c(=O)n1/N=C/c1c(O)ccc2oc3c(c12)CCCC3,34
15,O=[N+]([O-])c1ccc(Cl)c2c1C1C=CCC1C(c1ccccn1)N2 (configuration not stated),19
16,CC(=O)c1ccc(NC(=S)N2CCC(O)CC2)cc1,23
17,O=C(CSc1nc(C2CCCCC2)n(-c2ccccc2)n1)NCC(F)(F)F,21
18,O=C(NCCN1CCOCC1)c1cnn2c(-c3ccccc3)cc(-c3ccccc3)nc12,21
19,CCOc1cc(N2CCOCC2)c(OCC)cc1NC(=O)c1cc(-c2ccco2)nc2ccccc12,48
20,Nc1ccc2nc(CN3CCOCC3)[nH]c2c1,47
21,CNc1nnc(-c2cc3cc(Cl)ccc3oc2=O)s1,4
22,COc1cc2c3c(c1)/C(=C1/SC(NC(C)=O)=NC1=O)C(=O)N3C(C)(C)C=C2C,4
23,CN1C(=O)CSc2ccc(NC(=O)N3CCC(N4CCCCC4)CC3)cc21,19
24,CCC1(C)NC(=O)N(CC(=O)Nc2sc3c(c2C(N)=O)CCC3)C1=O (configuration not stated),39
25,O=C(CCCn1c(=S)[nH]c2cc3c(cc2c1=O)OCO3)N1CCN(c2ccc(Cl)cc2)CC1,56
